Measurements as given in PubChem BioAssay (NCI).
Compounds without any hit were thinned out: in the full panel of roughly 83,000, 20% have a hit.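 Single-concentration screen, 48 h exposure, 96-well plates. Endpoint: percent growth. Below 10 = active.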 The source made the active and inactive calls.

Assays:
Test in all cases: NCI-60 one-dose screen, 48 h (100 = growth as untreated, 0 = no growth, -100 = all killed)
Conditions in all cases: 10 µM
HT29 colon = tested on: HT29 colon
SNB-75 CNS = tested on: SNB-75 CNS
SNB-19 CNS = tested on: SNB-19 CNS
U251 CNS = tested on: U251 CNS
PC-3 prostate = tested on: PC-3 prostate
SK-MEL-5 melanoma = tested on: SK-MEL-5 melanoma
UACC-62 melanoma = tested on: UACC-62 melanoma
LOX IMVI melanoma = tested on: LOX IMVI melanoma
SK-MEL-28 melanoma = tested on: SK-MEL-28 melanoma
SK-MEL-2 melanoma = tested on: SK-MEL-2 melanoma
SN12C renal = tested on: SN12C renal
UO-31 renal = tested on: UO-31 renal
TK-10 renal = tested on: TK-10 renal
ACHN renal = tested on: ACHN renal
CAKI-1 renal = tested on: CAKI-1 renal
A498 renal = tested on: A498 renal
CCRF-CEM leukemia = tested on: CCRF-CEM leukemia
MOLT-4 leukemia = tested on: MOLT-4 leukemia
EKVX NSCLC = tested on: EKVX NSCLC
SR leukemia = tested on: SR leukemia

Measured: growth

Cc1ccc(NC(=O)NC2CCCCC2)cc1
inactive: HT29 colon 101% | SNB-75 CNS 107% | SNB-19 CNS 102% | U251 CNS 99.7% | PC-3 prostate 104% | SK-MEL-5 melanoma 100% | UACC-62 melanoma 105% | LOX IMVI melanoma 96.3% | SK-MEL-28 melanoma 104% | SK-MEL-2 melanoma 92% | SN12C renal 106% | UO-31 renal 96% | TK-10 renal 110% | ACHN renal 106% | CAKI-1 renal 104% | A498 renal 98.2% | CCRF-CEM leukemia 98.9% | MOLT-4 leukemia 102%

Cc1cc(N(CCCNc2ccnc3cc(Cl)ccc23)Cc2ccc3c(c2)OCO3)nc(N2CCOCC2)n1
active: HT29 colon 3.19% | U251 CNS 5.18% | SK-MEL-5 melanoma -88.1% | LOX IMVI melanoma -24.2% | SK-MEL-28 melanoma -44.7% | UO-31 renal 3.36% | MOLT-4 leukemia -15.9% | SR leukemia -27.7%
inactive: SNB-75 CNS 61.4% | SNB-19 CNS 32.3% | PC-3 prostate 27.1% | UACC-62 melanoma 27.1% | SK-MEL-2 melanoma 32.4% | EKVX NSCLC 66.5% | SN12C renal 44.7% | TK-10 renal 13.9% | ACHN renal 14.3% | A498 renal 54.1%

CC[C@H](C)C(=O)O[C@H]1CCC=C2C=C[C@H](C)C(CCC3C[C@@H](O)CC(=O)O3)[C@H]21 (stereo partly drawn)
inactive: HT29 colon 92.3% | SNB-75 CNS 32.2% | SNB-19 CNS 56.2% | U251 CNS 16.8% | PC-3 prostate 31.1% | SK-MEL-5 melanoma 60% | UACC-62 melanoma 29.6% | LOX IMVI melanoma 11.6% | SK-MEL-28 melanoma 78.4% | SK-MEL-2 melanoma 19.5% | EKVX NSCLC 65.6% | SN12C renal 32.4% | UO-31 renal 70.1% | TK-10 renal 97.2% | CCRF-CEM leukemia 82.3% | MOLT-4 leukemia 91.9% | SR leukemia 15.5%
active: CAKI-1 renal -1.64% | A498 renal -33.8%

CC(=O)N1N=C(c2ccc(Cl)cc2)CC1c1sc(Cl)nc1Cl (stereo not drawn)
active: A498 renal 9.27%
inactive: HT29 colon 64.2% | SNB-75 CNS 84.3% | SNB-19 CNS 66.9% | U251 CNS 71.2% | PC-3 prostate 72.8% | SK-MEL-5 melanoma 89.5% | UACC-62 melanoma 83.3% | LOX IMVI melanoma 88.4% | SK-MEL-28 melanoma 94.7% | SK-MEL-2 melanoma 84.9% | SN12C renal 69.6% | UO-31 renal 40.9% | TK-10 renal 68.8% | ACHN renal 105% | CAKI-1 renal 75.9% | CCRF-CEM leukemia 93.4% | MOLT-4 leukemia 77.6% | SR leukemia 58.5%

CCN(CC)CCNC(=O)c1ccc(NC(C)=O)cc1
inactive: HT29 colon 102% | SNB-75 CNS 112% | SNB-19 CNS 98.1% | U251 CNS 93.9% | PC-3 prostate 104% | SK-MEL-5 melanoma 103% | UACC-62 melanoma 94.2% | LOX IMVI melanoma 95.3% | SK-MEL-28 melanoma 118% | SK-MEL-2 melanoma 115% | EKVX NSCLC 100% | SN12C renal 94.6% | UO-31 renal 98.3% | TK-10 renal 103% | CAKI-1 renal 95.2% | A498 renal 78.7% | CCRF-CEM leukemia 114% | MOLT-4 leukemia 107% | SR leukemia 101%

COc1ccc(/C=C2/CN(C(=O)c3ccc(C)cc3)C/C(=C\c3ccc(OC)cc3)C2=O)cc1
inactive: HT29 colon 32.9% | SNB-75 CNS 82.7% | SNB-19 CNS 98.5% | U251 CNS 89.4% | PC-3 prostate 68.6% | SK-MEL-5 melanoma 89.1% | UACC-62 melanoma 86.4% | LOX IMVI melanoma 42.1% | SK-MEL-28 melanoma 116% | SK-MEL-2 melanoma 95.1% | SN12C renal 90.7% | UO-31 renal 58.5% | TK-10 renal 113% | ACHN renal 92% | CAKI-1 renal 85.2% | A498 renal 89.4% | CCRF-CEM leukemia 71.3% | MOLT-4 leukemia 69.3% | SR leukemia 12.8%

CCOCCOCCOCCOCCOCCOCCOCCOCCOCCO (tested in a mixture with another compound)
inactive: SNB-75 CNS 32.8% | SNB-19 CNS 25.2% | UACC-62 melanoma 13.2% | SK-MEL-28 melanoma 36.5% | EKVX NSCLC 12.7% | SN12C renal 10.5% | UO-31 renal 19.1% | CAKI-1 renal 13.1%
active: HT29 colon -44% | U251 CNS 7.66% | PC-3 prostate 9.21% | SK-MEL-5 melanoma -81.6% | LOX IMVI melanoma -72.5% | SK-MEL-2 melanoma -61.7% | TK-10 renal 0.0792% | CCRF-CEM leukemia -39.9% | MOLT-4 leukemia -49.5% | SR leukemia -52.4%

OCC1OC(n2cnc3c(N/N=C\c4ccccn4)ncnc32)C(O)C1O (stereo not drawn)
active: SK-MEL-5 melanoma -10.1% | EKVX NSCLC 7.34% | UO-31 renal -23.5%
inactive: HT29 colon 34.5% | SNB-75 CNS 40.3% | SNB-19 CNS 34.5% | U251 CNS 25.1% | PC-3 prostate 21% | UACC-62 melanoma 22% | LOX IMVI melanoma 11.2% | SK-MEL-28 melanoma 38% | SK-MEL-2 melanoma 58.2% | SN12C renal 18.9% | TK-10 renal 42.1% | ACHN renal 11.8% | CCRF-CEM leukemia 16.8% | MOLT-4 leukemia 21% | SR leukemia 20.3%

COc1cc(-c2cc(/C=C/C(=O)c3ccc(N)cc3)[nH]n2)cc(OC)c1OC
inactive: SNB-19 CNS 36.6% | PC-3 prostate 11.1% | SK-MEL-5 melanoma 11.8% | UACC-62 melanoma 20.6% | SK-MEL-2 melanoma 28.6% | SN12C renal 13.2%
active: HT29 colon 2.34% | SNB-75 CNS 8.6% | U251 CNS -58.4% | LOX IMVI melanoma -52.3% | SK-MEL-28 melanoma 6.59% | UO-31 renal 6% | TK-10 renal -2.46% | ACHN renal -52.8% | CAKI-1 renal 9.46% | A498 renal -8.28% | CCRF-CEM leukemia 5.88% | MOLT-4 leukemia 3.34% | SR leukemia 9.82%

Cc1ccc(C(=O)Nc2cccc(F)c2)cc1NC(=O)C1(c2ncnc3[nH]ccc23)CC1
inactive: HT29 colon 52.5% | SNB-75 CNS 95.8% | SNB-19 CNS 120% | U251 CNS 93.6% | PC-3 prostate 92.2% | SK-MEL-5 melanoma 74.3% | UACC-62 melanoma 54.5% | LOX IMVI melanoma 42.1% | SK-MEL-28 melanoma 83.3% | SK-MEL-2 melanoma 14.5% | EKVX NSCLC 91.8% | SN12C renal 91.2% | UO-31 renal 51.6% | TK-10 renal 132% | ACHN renal 98.8% | A498 renal 105% | CCRF-CEM leukemia 87.9% | MOLT-4 leukemia 72.7% | SR leukemia 87.9%

O=C(Nc1cccc(Cl)c1)Nc1nccs1
inactive: HT29 colon 94.4% | SNB-75 CNS 91.6% | SNB-19 CNS 83.4% | U251 CNS 94.1% | PC-3 prostate 94.5% | SK-MEL-5 melanoma 89.7% | UACC-62 melanoma 79.8% | LOX IMVI melanoma 94.1% | SK-MEL-28 melanoma 103% | SK-MEL-2 melanoma 97.2% | EKVX NSCLC 98.1% | SN12C renal 87.7% | UO-31 renal 89.9% | TK-10 renal 109% | ACHN renal 98.5% | A498 renal 99.2% | CCRF-CEM leukemia 83.2% | MOLT-4 leukemia 101% | SR leukemia 78.5%

Clc1nc(Cl)c2c(ncn2C/C=C\Cn2cnc3c(Cl)nc(Cl)nc32)n1
active: HT29 colon -30.6% | SNB-75 CNS -28.9% | SNB-19 CNS -15.6% | U251 CNS -93.6% | PC-3 prostate -96.2% | SK-MEL-5 melanoma -91% | UACC-62 melanoma -79% | LOX IMVI melanoma -94.2% | SK-MEL-28 melanoma -50.3% | SK-MEL-2 melanoma 5.02% | EKVX NSCLC -79.8% | SN12C renal -5.17% | TK-10 renal -97.2% | ACHN renal -100% | CAKI-1 renal -100% | CCRF-CEM leukemia -81% | MOLT-4 leukemia -59.4% | SR leukemia -66.3%

COc1cc2c(cc1OCCCCCCN1CCN(CC(=O)Nc3ccc(Cl)cc3C(=O)c3ccccc3Cl)CC1)N=CC1CCCN1C2=O (stereo not drawn)
active: HT29 colon -56.8% | SNB-75 CNS -84.5% | SNB-19 CNS -77.7% | U251 CNS -100% | PC-3 prostate -100% | SK-MEL-5 melanoma -100% | UACC-62 melanoma -98.7% | LOX IMVI melanoma -93.9% | SK-MEL-28 melanoma -85.8% | SK-MEL-2 melanoma -69.6% | EKVX NSCLC -93.2% | SN12C renal -90.2% | TK-10 renal -98.8% | ACHN renal -100% | CAKI-1 renal -98.8% | MOLT-4 leukemia -64% | SR leukemia -70.2%

COc1cc(Nc2ccnc(NCCCNc3ccnc4cc(Cl)ccc34)n2)cc(OC)c1
active: HT29 colon -31.9% | SNB-75 CNS -58.6% | SNB-19 CNS 2.03% | U251 CNS -64.4% | SK-MEL-5 melanoma -100% | UACC-62 melanoma -82.5% | LOX IMVI melanoma -82.5% | SK-MEL-28 melanoma -100% | SK-MEL-2 melanoma -81.6% | UO-31 renal -74.8% | TK-10 renal -63.4% | ACHN renal -58.1% | CAKI-1 renal -3.88% | CCRF-CEM leukemia -5.06% | MOLT-4 leukemia -39.6% | SR leukemia -21.6%
inactive: PC-3 prostate 26.1% | SN12C renal 22.6% | A498 renal 14.9%

Nc1nc(N)c(NC(=O)CNc2ccc(C(=O)O)cc2)c(N)n1
inactive: HT29 colon 107% | SNB-75 CNS 76% | SNB-19 CNS 105% | U251 CNS 105% | PC-3 prostate 101% | SK-MEL-5 melanoma 103% | UACC-62 melanoma 101% | LOX IMVI melanoma 98.3% | SK-MEL-28 melanoma 97.9% | SK-MEL-2 melanoma 102% | SN12C renal 97.1% | UO-31 renal 94.1% | TK-10 renal 108% | ACHN renal 115% | CAKI-1 renal 91.5% | A498 renal 101% | CCRF-CEM leukemia 98% | MOLT-4 leukemia 107%

COc1cc2cc3c(nc2cc1OC)CCN3Cc1ccc(NC(=O)Nc2cc(C(F)(F)F)cc(C(F)(F)F)c2)cc1
inactive: HT29 colon 76.7% | SNB-75 CNS 69.1% | SNB-19 CNS 71.9% | U251 CNS 64.1% | PC-3 prostate 39.6% | SK-MEL-5 melanoma 89.9% | UACC-62 melanoma 80.7% | LOX IMVI melanoma 75.4% | SK-MEL-28 melanoma 98.5% | SK-MEL-2 melanoma 80.2% | SN12C renal 74.3% | UO-31 renal 57.7% | TK-10 renal 85.6% | ACHN renal 69.6% | CAKI-1 renal 69.4% | A498 renal 58.4% | CCRF-CEM leukemia 51.7% | MOLT-4 leukemia 36.9% | SR leukemia 55.2%

CC1CC(=O)OC(C)C1 (stereo not drawn)
inactive: HT29 colon 112% | SNB-75 CNS 78.9% | SNB-19 CNS 116% | U251 CNS 101% | PC-3 prostate 101% | SK-MEL-5 melanoma 100% | UACC-62 melanoma 114% | LOX IMVI melanoma 102% | SK-MEL-28 melanoma 102% | SK-MEL-2 melanoma 90.1% | SN12C renal 109% | UO-31 renal 94.1% | TK-10 renal 104% | ACHN renal 110% | CAKI-1 renal 93% | A498 renal 96.1% | CCRF-CEM leukemia 101%
